From PubChem BioAssay
An excerpt weighted towards active compounds, which were near 0.8% of everything screened.
FEN1 inhibitor: human FEN1 inhibition | 390,000 compounds, 0.35% hits | AID 588795 | P39748 | Potency, µM (doses to about 114 µM), for inactives: top-dose activity change, negative = inhibition, actives largely listed as inhibitors | Recombinant FEN1 flap cleavage, fluorescence, 15 min; further: potency means the concentration at half of the fitted maximal effect; nearly all actives have a fitted effect of over 65% in size
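Quantitative HTS format: each compound was titrated, incubated with 10 nM nuclease for 15 min at room temperature, then challenged with flap substrate at 50 nM final. Signal change over 15 min gave concentration–effect curves.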
PGK inhibitor: inhibitors of T. brucei phosphoglycerate kinase; 380,000 compounds, 0.043% hits; AID 602233; PGK/GAPDH coupled, Kinase-Glo luminescence, 60 min; Potency, µM (highest dose often 57.5 µM), for inactives: top-dose activity change, negative = inhibition, usual class: inhibitors; further: potency means the concentration at half of the fitted maximal effect; nearly all actives have a fitted effect of over 60% in size
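Luminescent ATP detection (Kinase-Glo Plus) follows a 60-minute room-temperature incubation, with wells lacking PGK as controls. Buffer: 100 mM TEA (pH 7.6), 5 mM MgCl2, 0.01% Tween-20. Coupling enzyme GAPDH (100 nM final) supplies unstable 1,3-BPG in-well.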
PI4K2A inh: blocks human PI4K2A kinase activity; purified PI4K2A, ADP-Glo luminescence, 1 h; stronger effect = lower value; 420,000 compounds, 0.13% hits; Q9BTU6; activity change, negative = inhibition, % at 76.9 µM; AID 1346378; in the data active means activity change below about -50%; inconclusive means mostly about -30% to -49%;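 further: -100% = wells without enzyme as full effect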
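PI4K2A activity was measured by ADP-Glo luminescence: enzyme (4 ug/mL stock) and phosphatidylinositol (1.2 mM stock) in Tris pH 7.5/MgCl2/EGTA/Triton X-100 buffer were reacted with ATP (300 microM stock) for one hour at ambient temperature.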
Tb PFK inh: T. brucei PFK enzyme inhibition; O15648; 330,000 compounds, 0.17% hits; T. brucei PFK, ADP-Glo luminescence; Potency, µM (doses to about 57.5 µM), without a hit: at the top dose activity, negative = inhibition, usual class: inhibitors;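 further: potency means the concentration at half of the fitted maximal effect; 0% = uninhibited 1x PFK enzyme wells and -100% = no-enzyme wells; nearly all actives have a fitted effect of over 60% in size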
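ADP-Glo luminescence quantified ADP after 45 min at room temperature, with 1.25 nM T. brucei PFK, 0.1 mM ATP and 0.5 mM fructose-6-phosphate in pH 8.0 TEA buffer. qHTS titrations up to 57 µM; curves classified by quality.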
APEX1 inh: inhibitors of human APE1 endonuclease. recombinant APE1, TAMRA/BHQ-2 abasic DNA cleavage fluorescence. Potency, µM (top dose mostly 65.8 µM), for inactives: at the top dose activity change, negative = inhibition, usual class: inhibitors. 350,000 compounds, 0.35% hits;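 further: potency means the concentration at half of the fitted maximal effect; plate controls were vehicle for no effect and reference inhibitor for full effect; nearly all actives have a fitted effect of over 55% in size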
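Readout is kinetic fluorescence (ex 525, em 598 nm) from cleavage of 50 nM TAMRA/BHQ-2 THF abasic duplex by 0.75 nM APE1, compound added 15 min beforehand at RT.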
TDP1 block: inhibitors of human tyrosyl-DNA phosphodiesterase TDP1 | Q9NUW8 | recombinant TDP1, AlphaScreen DNA substrate cleavage | Potency, µM (titrated, usually from 130 µM), for the others: at the top dose activity change, negative = inhibition, actives largely listed as inhibitors | 350,000 compounds, 0.28% hits | AID 485290; further: potency means the concentration at half of the fitted maximal effect; nearly all actives have a fitted effect of over 40% in size
Target sequence (Q9NUW8 whole entry, looked up): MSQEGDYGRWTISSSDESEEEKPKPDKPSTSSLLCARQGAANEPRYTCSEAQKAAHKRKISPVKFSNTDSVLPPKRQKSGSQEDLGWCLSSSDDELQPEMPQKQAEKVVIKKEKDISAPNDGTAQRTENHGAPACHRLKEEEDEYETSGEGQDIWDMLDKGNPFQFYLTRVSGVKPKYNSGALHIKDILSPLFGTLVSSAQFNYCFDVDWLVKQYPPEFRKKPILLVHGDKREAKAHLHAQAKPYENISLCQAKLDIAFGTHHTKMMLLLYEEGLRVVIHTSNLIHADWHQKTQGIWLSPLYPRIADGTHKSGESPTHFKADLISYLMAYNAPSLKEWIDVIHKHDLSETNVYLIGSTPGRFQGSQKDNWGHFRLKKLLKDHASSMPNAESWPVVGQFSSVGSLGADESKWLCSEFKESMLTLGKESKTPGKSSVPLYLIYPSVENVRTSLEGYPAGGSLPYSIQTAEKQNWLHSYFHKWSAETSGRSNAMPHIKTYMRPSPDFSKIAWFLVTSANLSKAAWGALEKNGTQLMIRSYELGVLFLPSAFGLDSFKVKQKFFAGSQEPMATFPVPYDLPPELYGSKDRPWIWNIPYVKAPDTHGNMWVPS
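Tdp1 1 nM final; 15 min RT w/ cpd; substrate 15 nM, 5 min; beads 10 ug/ml, 10 min; AlphaScreen read. Neg ctrl: no enzyme.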
Active calls of the source: *; i = inactive; ? = inconclusive; / = no result given; ! = not active in a repeat; [ ] = dose if it differs, or a comment. Unless noted, the call rests on the fitted dose curve; in most records, active means well fitted curve in the direction sought with a large enough effect; inconclusive means small, poorly fitted or top-dose-only effect, or another doubt; inactive means no such curve, though single readings can be large; an effect the other way counts as inactive or inconclusive. Unless noted, on the % scale 0 is the no-effect control and ±100 the full control effect.

SMILES	FEN1 inhibitor	PGK inhibitor	PI4K2A inh	Tb PFK inh	APEX1 inh	TDP1 block
Cc1cc([N+](C)(C)C)cc(C)c1/C=C/c1ccnc2ccccc12	22.4µM*	/	/	/	/	/
COc1ccc2nc3cc(Cl)ccc3c(Nc3cc(CN4CCCC4)c(O)c(CN4CCCC4)c3)c2n1	/	/	/	-7.8%	15µM*	/
CCOC(=O)C1CCN(c2c(NCCCN(CC)c3ccccc3)c(=O)c2=O)CC1	-12.3%	i	-4.6	4.0%	12.7%	6.9%
Oc1ccc(CCc2ccccc2F)c2cccnc12	/	/	/	/	/	0.0%
O=C(O)c1cn(C2CC2)c2cc(Cl)c(F)cc2c1=O	/	/	-2.1	/	/	/
O=C(OCc1nc2ccsc2c(=O)[nH]1)c1ccco1	2.0%	-4.1%	-2.2	1.8%	34.4%	5.4%
O=C(O)CCN1C(=O)/C(=C2\C(=O)N(Cc3ccccc3Cl)c3ccccc32)SC1=S	/	/	/	-16.2%	7.52µM*	/
CC(C)(C)c1ccc(O)c(N=Cc2cccc([N+](=O)[O-])c2)c1	-5.0%	/	/	/	/	/
C#CCOCCOCCOCCNc1nc(N2CCN(C(=O)CCCCCCCCCCNC(=O)[C@@H](CCSC)n3cc(CCO)nn3)CC2)nc(N2CCN(C(=O)CCCCCCCCCCNC(=O)[C@H]([C@@H](C)CC)n3cc(CCCCCN)nn3)CC2)n1	79.4µM*	8.2%	-0.3	?	?	12.6%
CC(=O)Nc1ccc(S(=O)(=O)N2CCN(S(=O)(=O)c3c(F)cccc3F)CC2)cc1	/	/	/	/	/	-0.2%
Cc1cc(C)nc(NC(=S)N2CCN(c3ncc(C(F)(F)F)cc3Cl)CC2)c1	/	/	3.5	/	/	/
C=CCNc1nnc(Cc2ccc(C(C)C)cc2)c(=O)[nH]1	3.4%	i	0.3	2.5%	-11.2%	50.1µM*
CC1(OC(=O)CCc2ccccc2)C(=O)C=C2C=C3CCCN3C=C2C1=O (configuration not stated)	-10.4%	-3.5%	-18.4	-5.1%	?	4.47µM*!
OC[C@@H](O)C(O)[C@H](O)CO	/	/	/	/	-4.4%	/
O=C(OCCCOC(=O)c1ccccc1O)c1ccccc1O	/	/	/	3.6%	15.4%	17.8µM*
CCC(/C=C1\Sc2ccc(OC)cc2N1CCO)=C\c1sc2ccc(OC)cc2[n+]1CCO	35.5µM*	?	-29.3	?	?	6.9%
O=C1CN(S(=O)(=O)c2c(F)cccc2F)CCN1S(=O)(=O)c1ccc2c(c1)OCCO2	/	/	/	/	/	-2.3%
O=[N+]([O-])c1c(Nc2cccc(O)c2)cc(Cl)c2nonc12	50.1µM*	-10.0%	-9.1	?	16.0%	/
Cn1c(C(c2cc3ccccc3n2C)c2cc3ccccc3n2C)cc2ccccc21	-5.3%	/	/	/	/	/
O=C(NCCCN1CCN(c2ccccc2F)CC1)c1cc2c(Cl)nc3ccccc3c2s1	7.4%	8.4%	-5.2	/	/	2.3%
C#CCOCCOCCOCCNc1nc(N2CCN(C(=O)CCCCCCCCCCNC(=O)[C@H]([C@@H](C)CC)n3cc(CCCCCN)nn3)CC2)nc(N2CCN(C(=O)CCCCCCCCCCNC(=O)[C@@H]([C@H](C)O)n3cc(C)nn3)CC2)n1	56.2µM*	11.5%	1.3	?	-98.3%	6.8%
COc1ccc(S(=O)(=O)N2CCC(C(=O)NCc3cccnc3)CC2)cc1OC	1.5%	-10.2%	-2.6	0.2%	73.2%[12.4 µM]	4.47µM*
C#CCOCCOCCOCCNc1nc(N2CCN(C(=O)CCCCCCCCCCNC(=O)[C@@H](CCSC)n3cc(CCO)nn3)CC2)nc(N2CCN(C(=O)CCCCCCCCCCNC(=O)[C@H]([C@@H](C)CC)n3cc(CCCCN=C(N)N)nn3)CC2)n1	22.4µM*	6.7%	1.6	?	?	13.2%
CC(C)(C)OC(=O)CC(=O)NNC(=O)c1nc2ccccc2[nH]1	/	/	/	/	/	-2.2%
CCc1nnc(NC(=O)c2sc3nc4c(cc3c2N)CCCCCC4)s1	-0.7%	0.4%	2.8	0.0%	0.6%	50.1µM*
SMILES	FEN1 inhibitor	PGK inhibitor	PI4K2A inh	Tb PFK inh	APEX1 inh	TDP1 block
C[n+]1c(-c2ccccc2)cc2c(=Cc3ccccc3)c3ccccc3n21	?	-4.4%	?	/	/	/
O=C(O)c1cccc(N2C(=O)/C(=C/c3ccc(SCc4ccc(Cl)cc4)o3)SC2=S)c1	?	35.5µM*	-12.6	17.6%	10µM*	/
O=C(Nc1sc2c(c1-c1nc3ccccc3s1)CCNC2)C(F)F	/	/	-2.3	/	/	/
O=C(COC(=O)c1ccccc1O)NCCCc1ccccc1	-1.0%	8.5%	-2.7	-7.0%	?	5.4%
CN(C)c1ccc(/C=C/c2c3ccccc3cc[n+]2[O-])cc1	-2.3%	/	/	/	/	/
Cc1cccc2[nH]cc(/C=C3/C=Nc4ccccc43)c12	-3.6%	/	/	/	/	/
CCOC(=O)[C@H](CCc1ccccc1)N[C@@H](C)C(=O)N(CC(=O)O)C1Cc2ccccc2C1	/	/	-6.5	/	/	/
O=C(Nc1ccccc1)c1ccc(S(=O)(=O)NCc2ccco2)cc1	1.4%	-7.9%	1.8	7.1%	-2.6%	2.2%
CC(=O)O[C@@]12CO[C@@H]1C[C@H](O)[C@@]1(C)C(=O)[C@H](O)C3=C(C)[C@@H](OC(=O)[C@H](O)[C@@H](NC(=O)OC(C)(C)C)c4ccccc4)C[C@@](O)([C@@H](OC(=O)c4ccccc4)[C@H]21)C3(C)C	/	/	-1.3	/	/	/
CCc1ccccc1-n1c(-c2ccncc2)n[nH]c1=S	-8.5%	-3.1%	6.1	14.4%	31.6µM*	0.0%
COc1ccccc1C(=O)Nc1nnc(-c2ccco2)s1	2.1%	-1.7%	-0.2	4.8%	?	50.1µM*
COc1ccc(C2=NOC(C)(c3nnc(-c4ccncc4)o3)C2)cc1 (configuration not stated)	-6.5%	i	-60.1*	/	/	/
O=c1cc(-c2ccc(O)cc2)oc2c1ccc1ccccc12	-7.4%	-9.9%	-4.9	?	-0.4%	/
COc1ccc(C2=Nn3c(nnc3-c3ccccc3C(F)(F)F)SC2)cc1OC1CCCC1	/	/	/	/	-3.7%	/
CC(C)N1CCc2c(sc(NC(=O)C(F)F)c2-c2nc3ccccc3s2)C1	/	/	-3.2	/	/	/
